A number with no mark means an inactive call.
System: Vero E6 infected with SARS-CoV-2
Experiment: inhibition of SARS-CoV-2 cytopathic effect; higher = more antiviral protection, active = above 15
Conditions: 48 h

Compound	inhibition of SARS-CoV-2 cytopathic effect (1 nM)	inhibition of SARS-CoV-2 cytopathic effect (8.33 nM)	inhibition of SARS-CoV-2 cytopathic effect (100 nM)	inhibition of SARS-CoV-2 cytopathic effect (833.33 nM)	inhibition of SARS-CoV-2 cytopathic effect (10000 nM)
Cc1c(Cc2ccc3ccccc3n2)c2cc(F)ccc2n1CC(=O)O	1.64%	-0.1%	0.44%	-1.23%	-2.21%
CCCCCCCCCCCCCCCC(=O)OC[C@H](COP(=O)([O-])OCC[N+](C)(C)C)OC(=O)CCCCCCCCCCCCCCC [colfosceril-palmitate]	-7.11%	-7.33%	-5.95%	-6.54%	-9.82%
COc1nc(N)nc2c1ncn2[C@@H]1O[C@H](CO)[C@@H](O)[C@@H]1O [nelarabine]	-1.29%	-1.48%	-0.71%	-0.9%	1.12%
C/C(=C\C(=O)Nc1ccccc1C(=O)O)c1ccc2ccccc2c1	3.55%	3.85%	1.03%	1.37%	-2.89%
CC1(C)CCC(C)(C)c2cc(C(=O)Nc3ccc(C(=O)O)cc3)ccc21	0.12%	2.74%	1.53%	1.49%	3.21%
N#Cc1c(N)nc(SCc2ncc[nH]2)c(C#N)c1-c1ccc(O)cc1	-0.59%	-2.41%	1.83%	-3.13%	0.18%
COCCOC(=O)C1=C(C)NC(C)=C(C(=O)OC(C)C)C1c1cccc([N+](=O)[O-])c1 (stereo not given) [nimodipine]	-2.49%	-0.07%	-1%	1.52%	1.16%
O=C(O)COc1ccc(/C=C2\SC(=O)NC2=O)cc1	0.12%	0.67%	5.3%	4.16%	-0.64%
CC(=O)N1CCC[C@H]1C(=O)N[C@@H](Cc1cnc[nH]1)C(=O)N[C@@H](CO)C(=O)N[C@@H](CS)C(=O)N[C@@H](CC(N)=O)C(N)=O	1.06%	0.67%	2.55%	2.87%	3.86%
CC(=O)N1N=C(c2ccc(N)cc2)c2cc3c(cc2C[C@H]1C)OCO3 [talampanel]	-0.4%	0.84%	0.91%	1.19%	1.16%
CC(C)c1cc(C(C)C)c(CC(=O)NS(=O)(=O)Oc2c(C(C)C)cccc2C(C)C)c(C(C)C)c1 [avasimibe]	-2.41%	1.3%	-0.91%	-2.68%	-1.52%
O=C(O[C@H]1C[C@H]2CC[C@@H](C1)[N+]21CCCC1)C(O)(c1ccccc1)c1ccccc1 [trospium]	-1.88%	0.55%	1.21%	-1.72%	-0.69%
CCN1CCN(c2ccc(C(C)(C)NC(=O)c3cc4[nH]c5ccccc5c(=O)c4cc3F)cn2)CC1	0.53%	-0.52%	3.59%	2.28%	26.8% (active)
Nc1ccn([C@H]2CO[C@@H](CO)S2)c(=O)n1 [apricitabine]	0.27%	2.59%	0.92%	2.02%	-3.28%
CN1CCN(CCCN2c3ccccc3Sc3ccc(C(F)(F)F)cc32)CC1 [trifluoperazine]	-0.89%	1.64%	-3.09%	-4.01%	14.5%
COc1cccc(Nc2c(C(N)=O)cnc3c(C)cc(S(=O)(=O)c4cccc(C(=O)N(C)C)c4)cc23)c1	1.19%	3.12%	0.15%	3.01%	0.48%
N#CC(c1ccccc1)(c1ccccc1)c1ccccc1Cl	2.09%	1.23%	3.05%	3.49%	3.88%
Cc1cccc(Oc2cnc(=O)[nH]c2)c1 [tolimidone]	-0.32%	-2.84%	-2.12%	-13.1%	0.88%
O=C(OCCO)c1ccccc1O [2-hydroxyethyl-salicylate]	0.19%	1.56%	-0.09%	0.15%	-2.92%

Compound	inhibition of SARS-CoV-2 cytopathic effect (1 nM)	inhibition of SARS-CoV-2 cytopathic effect (8.33 nM)	inhibition of SARS-CoV-2 cytopathic effect (100 nM)	inhibition of SARS-CoV-2 cytopathic effect (833.33 nM)	inhibition of SARS-CoV-2 cytopathic effect (10000 nM)
CN1C(=O)CC(c2ccccc2)C1=O (stereo not given) [phensuximide]	2.58%	3.13%	2.74%	2.55%	-1.46%
Oc1ccc(-c2nc(-c3ccc(F)cc3)c(-c3ccncc3)[nH]2)cc1	0.33%	1.64%	-1.29%	2.83%	8.91%
CC(=O)O[C@]1(C(C)=O)CC[C@H]2[C@@H]3C=C(C)C4=CC(=O)CC[C@@H]4[C@H]3CC[C@@]21C [nomegestrol-acetate]	-1.8%	-1.93%	0.03%	1.28%	-2.55%
C[C@H]1O[C@@H](O[C@H]2CC[C@@]3(C)[C@H](CC[C@@H]4[C@@H]3C[C@@H](O)[C@]3(C)[C@@H](C5=CC(=O)OC5)CC[C@]43O)C2)C[C@H](O)[C@@H]1O[C@H]1C[C@H](O)[C@H](O[C@H]2C[C@H](O)[C@H](O[C@@H]3O[C@H](CO)[C@@H](O)[C@H](O)[C@H]3O)[C@@H](C)O2)[C@@H](C)O1 [deslanoside]	-1.34%	-4.74%	-14.1%	-18.9%	-20.6%
Cc1cc(NC(=O)Nc2ccc(F)c(F)c2)n(-c2ccccc2)n1	-0.5%	-1.46%	0.29%	-0.03%	0.43%
NC(CO)C(=O)NNCc1ccc(O)c(O)c1O (stereo not given) [benserazide]	-1.48%	3.19%	2.6%	-3.13%	-4.67%
O=C(O)c1cc2ccccc2s1	-0.94%	-1.01%	-0.94%	-0.45%	0.62%
N#Cc1cc2c(OCC(O)CN3CCN(C(c4ccccc4)c4ccccc4)CC3)cccc2[nH]1 (stereo not given)	0.5%	-0.23%	0.3%	4.21%	-2.26%
N#Cc1ccc2[nH]cc(CCCCN3CCN(c4ccc5oc(C(N)=O)cc5c4)CC3)c2c1 [vilazodone]	0.76%	1.07%	0.51%	1.56%	-3.06%
Cc1cc([C@@H](C)Nc2ccccc2C(=O)O)c2nc(N3CCOCC3)cc(=O)n2c1	-0.68%	-0.79%	-4.63%	-7.74%	-2.98%
CO[C@@]12[C@H](COC(N)=O)C3=C(C(=O)C(C)=C(N)C3=O)N1C[C@@H]1N[C@@H]12 [mitomycin-C]	-6.42%	-2.65%	-0.38%	-1.53%	-5.17%
COc1ccccc1CN[C@H]1CCCN[C@H]1c1ccccc1	-0.59%	-1.96%	2.38%	-1.82%	-3.19%
O=C(O)CCc1nc(-c2ccccc2)c(-c2ccccc2)o1 [oxaprozin]	-1.4%	-2.65%	-0.38%	-0.99%	0.84%
O=C(Nc1ccc(S(=O)(=O)Nc2ccccc2Cl)c(Cl)c1)c1ccccn1	0.59%	0.83%	-1.92%	2.48%	0.25%
CC(C)(C)CCN1C[C@@H]2[C@@H](CNC(=O)c3cc(Cl)cc(Cl)c3)[C@@H]2C1	2.47%	2.05%	1.76%	2.2%	-10.4%
Cc1ccc(C(=O)Cn2c3c(sc2=N)CCCC3)cc1 [pifithrin-alpha]	-1.05%	-0.83%	-1.23%	-1.09%	-2.47%
CCCCCC(=O)O[C@]1(C(C)=O)CC[C@H]2[C@@H]3CCC4=CC(=O)CC[C@]4(C)[C@H]3CC[C@@]21C [17-hydroxyprogesterone-caproate]	-1.12%	1.14%	1.12%	1.58%	5.84%
CC(=O)OC/C=C(C)/C=C/C=C(C)/C=C/C1=C(C)CCCC1(C)C [retinyl-acetate]	-1.78%	0.37%	-0.15%	1.34%	0.15%
Nc1cc(Cl)c(N=C2NCCN2)c(Cl)c1 [apraclonidine]	-2.77%	1.32%	-1.3%	-1.26%	-0.76%
